Here are results for 19 molecules from PubChem BioAssay (NCI).

This is part of a sample that, as a whole, favours compounds with a hit. Of some 79,000 tested, about 15% had one in any assay. Unmarked numbers belong to inactive results. The source made the active and inactive calls. No stated cut-off is given here; in the data, active means growth inhibition above about 70%; inactive means the rest.

Test [1] is described as follows: NCI Yeast Anticancer Drug Screen. Data for the rad50 strain (AID 155).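 Further: 0% = growth of vehicle-only cultures of the same strain.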 To be noted: S. cerevisiae rad50 strain growth inhibition; at 50.0 µM; hits give high values. A digest of the protocol: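 Readout: growth inhibition relative to vehicle-treated cultures. Compound exposure was carried out in a genetically defined yeast strain deficient in DNA damage repair.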
The nature of test [2]: NCI Yeast Anticancer Drug Screen. Data for the mec2-1 strain (AID 157). The settings on record: S. cerevisiae mec2-1 strain, at 50.0 µM, hits give high values. A digest of the protocol:
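Cells of the genetically defined mec2-1 yeast strain are incubated with test compound. Inhibition of growth is calculated against vehicle-treated controls.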

Test [3] in a line: NCI Yeast Anticancer Drug Screen. Data for the sgs1 mgt1 strain (AID 161).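 Further: 0% = growth of cultures given vehicle only.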 The settings on record: S. cerevisiae sgs1 mgt1 strain, at 50.0 µM, hits give high values. The gist of the method:
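Genetically altered yeast, compound exposure, growth inhibition relative to vehicle.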

Test [4] in a line: NCI Yeast Anticancer Drug Screen. Data for the cln2 rad14 strain (AID 165).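 Further: 0% = growth equal to vehicle treated cultures.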 To be noted: S. cerevisiae cln2 rad14 strain, at 50.0 µM, hits give high values. A digest of the protocol: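 The screen exposed genetically defined yeast (cln2 rad14) to test compounds and scored growth inhibition relative to vehicle-treated controls.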
Test [5] is described as follows: NCI Yeast Anticancer Drug Screen. Data for the bub3 strain (AID 167). To be noted: S. cerevisiae bub3 mutant strain, at 50.0 µM, hits give high values. A digest of the protocol: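 Readout: yeast growth inhibition, expressed relative to vehicle-only wells. The test organism is a mutant strain from a panel with lesions in DNA repair or checkpoint genes.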
Test [6] is described as follows: NCI Yeast Anticancer Drug Screen. Data for the mlh1 rad18 strain (AID 175). The settings on record: S. cerevisiae mlh1 rad18 strain growth inhibition; at 50.0 µM; hits give high values. The gist of the method: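 Compound-treated yeast growth, normalised to vehicle controls. Strain bears defined DNA repair mutations.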

In the case of `COc1ccc(/C=N/NC(=O)CCCCCCCCC(=O)N/N=C/c2ccc(OC)c(OC)c2)cc1OC`, the growth inhibition in test [1] is -26.4%; in test [2], -13.4%; in test [3], -23.4%; in test [4], -50.2%; in test [5], -0.75%; in test [6], -12.5%.

For the molecule `CC1(C)CS(=O)(=O)CC(C)(C)C(=O)C1=O`, the growth inhibition is -25.6% in test [1]; -19% in test [2]; -15% in test [3]; 5.45% in test [4]; -6% in test [5]; -3.4% in test [6].

Regarding `Nc1ccc([N+](=O)[O-])c(C(F)(F)F)c1`, the growth inhibition is 14.1% in test [1]; -33.6% in test [2]; 4.25% in test [3]; -14.4% in test [4]; -6.55% in test [5]; 22.6% in test [6].

With `Oc1ccccc1C=Nc1cccnc1`, the growth inhibition in test [1] was 6.75%; in test [2], -19.5%; in test [3] it was -2.45%; in test [4], -7.2%; in test [5], -0.6%; in test [6], 8.7%.

In the case of `Cc1cccc(CN)n1`, the growth inhibition in test [1] is -2.55%; in test [2], -29.2%; in test [3], 17.4%; in test [4] it was 4.05%; in test [5] it was -5.85%; in test [6], 2.15%.

As to `CN(C)Cc1cc(C(=O)/C=C/c2c(Cl)cccc2Cl)cc(CN(C)C)c1O`, the growth inhibition is -32% in test [1]; -17.6% in test [2]; -3% in test [3]; -31.2% in test [4]; -0.75% in test [5]; -18.9% in test [6].

For `COc1ccc(C(=O)C(c2ccc(OCc3ccccc3)cc2)c2ccc(OCc3ccccc3)cc2)cc1`, the growth inhibition in test [1] was 5.4%; in test [2] it was -35.8%; in test [3], -6.35%; in test [4] it was 26.9%; in test [5], -25.7%; in test [6], -5.55%.

With `CC(=O)OCC1OC(n2ncnc2CI)C(OC(C)=O)C(OC(C)=O)C1OC(C)=O` (centres undefined), the growth inhibition was 36.5% in test [1]; 8.35% in test [2]; 13.6% in test [3]; 16.9% in test [4]; 4.15% in test [5]; 21.5% in test [6].

Turning to `Cc1cc(Br)ncc1[N+](=O)[O-]`, the growth inhibition in test [1] is -12.8%; in test [2] it was 3.3%; in test [3] it was -1.25%; in test [4] it was -6%; in test [5] it was -3.7%; in test [6], -7.6%.

As for `CNC(=O)NCCc1c[nH]c2ccccc12`, the growth inhibition was -35.9% in test [1]; -19.9% in test [2]; -49.1% in test [3]; -24.1% in test [4]; -26.7% in test [5]; -40.9% in test [6].

`CC(=O)OCC1OC(n2cnc3c(N)ncnc32)C(O)C1O` (centres undefined): the growth inhibition is -3.7% in test [1]; -6.45% in test [2]; -6.15% in test [3]; -39.7% in test [4]; 4.5% in test [5]; -11.2% in test [6].

Consider `CCC1(C)N=C(N)Nc2nc3cc(C)c(C)cc3n21` (centres undefined), for which the growth inhibition in test [1] was 15.2%; in test [2] it was 17.7%; in test [3], 25.1%; in test [4] it was 7.05%; in test [5], 19.9%; in test [6], 21.4%.

Regarding `C[C@]12CCC[C@H](O)[C@H]1O2`, the growth inhibition in test [1] is -6.45%; in test [2] it was 3.25%; in test [3], -16.1%; in test [4], 0.55%; in test [5], 0.5%; in test [6], -10.2%.

Take `N#CC1CC2c3ccccc3C1([N+](=O)[O-])c1ccccc12` (centres undefined): the growth inhibition in test [1] was 54.5%; in test [2] it was 26.9%; in test [3], 12.8%; in test [4] it was 43%; in test [5], 45%; in test [6], 70.7% (active).

Turning to `NC(=O)c1nnc2ccc(F)cc2c1N`, the growth inhibition in test [1] is -35.2%; in test [2], -37%; in test [3], -23.2%; in test [4], -2.55%; in test [5], -9.35%; in test [6] it was -27.2%.

In the case of `CCC(C)NS(=O)(=O)c1ccc(Cl)cc1` (centres undefined), the growth inhibition in test [1] was 18.4%; in test [2], 9.55%; in test [3] it was 6.45%; in test [4], 8.6%; in test [5], 5.85%; in test [6] it was 3.7%.

For the molecule `CC1C[P+](c2ccccc2)(c2ccccc2)Cc2ccccc21` (centres undefined), the growth inhibition was 3.4% in test [1]; 9.75% in test [2]; -8.25% in test [3]; -13.4% in test [4]; -1.85% in test [5]; 4.6% in test [6].

For the molecule `COc1ccc(OC)c(/C=C/c2ccc(NC(=O)C(Cl)(Cl)Cl)cc2)c1`, the growth inhibition in test [1] was -11.1%; in test [2] it was -3.8%; in test [3], -12.2%; in test [4] it was -36.3%; in test [5], -2.55%; in test [6], 10.2%.

On to `O=C(O)c1[nH]ncc1[N+](=O)[O-]`, for which the growth inhibition is 24.1% in test [1]; -4.85% in test [2]; -5.05% in test [3]; 11.3% in test [4]; 11% in test [5]; 2.8% in test [6].
